Peg3 promoter – Peg3 promoter-driven luciferase inhibitors, primary screen, cell-based, HeLa, luciferase luminescence | HeLa PEG-Prom luciferase reporter, overnight | 360,000 tested, 1.7% active | inhibition, % at 20 µM;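 active = inhibition of at least 50% at 20 µM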
LMP1 NFkB inh – EBV LMP1-driven NF-kappaB luciferase reporter inhibitors, primary screen, cell-based, luminescence, single point; LMP1-induced NF-kappaB luciferase reporter cells; inhibition, % at 12.5 µM; 350,000 tested, 0.69% active; in the data active = inhibition above about 41%; inconclusive = no clear call, values can overlap the other calls;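 also: 0% = neutral control wells and 100% = reference inhibitor control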
Shn3 3UTR inh – reduction of Shn3 3'UTR firefly luciferase signal, primary screen, Schnurri-3 inhibitor project, cell-based, Clone20 osteoblasts, set 2; Clone20 osteoblast Shn3 3'UTR firefly luciferase, 24 h; inhibition, % at 12.5 µM; 360,000 tested, 0.52% active; AID 588674, 2011;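 active = mean inhibition of at least 75% with every replicate also reaching 75%; inconclusive = mean inhibition at least 75% but some replicate below; inactive = mean inhibition below 75%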;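 also: 0% = median of neutral control wells and 100% = pilot-screen positive control compound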
TWEAK Fn14 block – inhibitors of TWEAK-Fn14 signaling, primary screen, luciferase reporter cells, uHTS; TWEAK-stimulated Fn14 reporter cells, luciferase luminescence, 8 h; 360,000 tested, 2% active; inhibition, % at 10 µM; in the data active = inhibition above about 50%
TRPM1 prom inh – inhibitors of MITF-dependent TRPM1 promoter reporter, primary screen, cell-based, SK-MEL-5, single point, luciferase. SK-MEL-5 TRPM1 promoter luciferase, 24 h. inhibition, % at 12.5 µM. 330,000 tested, 0.83% active;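 active = mean inhibition across replicates of 60% or more, whatever share of single replicates reaches that level; inconclusive = some that reach 60%, reason not given; inactive = mean inhibition across replicates below 60%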
TROY NFkB inh – inhibitors of TROY-driven NF-kB signaling, primary screen, Q293 LMP1-TROYcd cells, NF-kB luciferase, uHTS. Q293 LMP1-TROYcd NF-kB luciferase reporter, 4 h. inhibition, % at 10 µM. 360,000 tested, 0.98% active;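 active = compounds whose plate-normalised and pattern-corrected inhibition of the luciferase reporter signal at the single screening dose is 50% or more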
The depositor's hits bear a star; ? = inconclusive; nt = no result given. Only some compounds are listed: those with a hit (about 4.1% of all), similar ones and a draw of the others.

SMILES | Peg3 promoter | LMP1 NFkB inh | Shn3 3UTR inh | TWEAK Fn14 block | TRPM1 prom inh | TROY NFkB inh
Cc1nc2c(o1)C(=O)c1ccccc1C2=Nc1ccccc1 | 103.8* | 87.3* | 94.4* | 94.7* | 93.7* | 10.5
O=C(c1ccccc1)c1nn(-c2ccccc2)c(=O)cc1C(F)(F)F | 18.9 | -13.7 | -0.9 | 43.1 | 12.9 | 11.2
CCN1/C(=C\C(=S)Nc2ccccc2)Sc2ccccc21 | -303.4 | -15.4 | 38.3 | 18.3 | -11.9 | 10.9
CCN(CC)CCCNC(=O)c1ccc2c(Cl)c3c(nc2c1)CCCC3 | 61.2* | 8.6 | -0.5 | -50.2 | 37.1 | -12.6
COc1ccc([N+](=O)[O-])cc1N(CC(O)CN1C(=O)NC(C)(C)C1=O)S(=O)(=O)c1ccc(C)cc1 (stereo not drawn) | 1.1 | -1.1 | 5.9 | 6.3 | nt | 5.5
O=C(c1nn2c(C(F)(F)F)cc(-c3cccs3)nc2c1Cl)N1CCCc2ccccc21 | 30.7 | -10.5 | 57.8 | 54.2* | -1.4 | 25.2
COc1ccc(C)cc1S(=O)(=O)N1CCN(C(=O)c2ncoc2-c2cccc(F)c2)CC1 | 12.1 | -6.6 | 6.5 | 8.1 | 13.6 | 2.2
Cc1nn(Cc2cccc(F)c2)c(C)c1NC(=O)c1ccc(COc2ccccc2Cl)cc1 | 31.0 | 15.2 | 12.2 | 69.8* | -1.3 | 44.1
CCCc1ccc(OCC(O)CN2CCN(c3ccccn3)CC2)cc1 (stereo not drawn) | -22.6 | 6.9 | -0.5 | 3.8 | 8.2 | -3.2
CCN1CCN(C(=S)c2ccc(-c3ccccc3)cc2)CC1 | 21.9 | 0.6 | 37.4 | 68.9* | 4.7 | 5.5
CCCCCC[n+]1ccccc1/C=C/c1ccc(N(C)C)cc1 | 31.4 | nt | 75.6 | 50.2* | nt | 56.0*
COc1ccc(NC(=O)C(=O)Nc2cccc3cccnc23)cc1OC | -60.0 | -23.9 | 10.7 | 104.8* | -35.8 | -22.5
COc1ccc(NC(=O)C2(S(=O)(=O)c3ccc(C)cc3)CC2)cc1OC | 9.2 | -6.7 | -25.5 | -0.1 | -2.3 | -19.2
COc1cc(/C=N/n2cnnc2)ccc1OC(=O)c1ccncc1 | 15.7 | -7.0 | 6.5 | -0.2 | -7.1 | 63.0*
CCOc1ccc(NC(=O)Cn2cncc2-c2ccc([N+](=O)[O-])cc2)cc1 | 80.6* | -16.1 | -8.7 | 0.1 | 35.8 | -14.8
Cc1ccc(CN(C)C(=O)c2cccc(S(=O)(=O)N3CCN(c4ccccc4)CC3)c2)cc1 | 32.2 | 8.7 | 78.2 | 28.9 | 21.7 | 36.0
CCNc1ccc(Br)cc(C(=O)/C=C/c2ccc(Cl)cc2Cl)c1=O | 22.9 | 48.6* | -11.1 | 3.1 | 27.0 | 14.7
COc1ccc(NC(=O)c2cc3cccc(OC)c3oc2=Nc2ccc(C(=O)O)cc2)cc1OC | 17.5 | -10.9 | 17.6 | 82.6* | -62.2 | 46.4
CN1OC[C@@H]2CN(Cc3ccc(Cl)cc3)[C@H](c3ccc(-n4ccnc4)cc3)C[C@@H]21 | 19.4 | nt | 4.8 | -11.0 | nt | 5.0
COCCn1c(COc2ccc(C)cc2)nc2ccccc21 | -216.6 | -8.8 | -28.5 | 65.4* | -30.5 | nt
CCOc1cc(C(=S)N2CCOCC2)cc(Br)c1OS(=O)(=O)c1ccccc1 | 37.5 | -6.2 | 15.0 | -2.1 | -1.0 | -9.3
CC(=O)/C(=C/c1ccccc1)C(=O)Nc1ccccc1C | 73.0* | 4.5 | 2.0 | 79.7* | 43.8 | 5.7
CC(CCc1ccccc1)NC(=O)CNC(=O)c1cccs1 (stereo not drawn) | -8.3 | -0.6 | -0.1 | 60.9* | 4.3 | 4.9
CNc1ccc(C(=O)OCC(=O)NC(=O)NC2CCCCC2)cc1[N+](=O)[O-] | -3.3 | 2.6 | 10.5 | -3.7 | -5.9 | 4.6
CN(C)c1ccc(/C=N/Nc2cccc(C(=O)O)c2)cc1 | -161.7 | 60.8* | 92.2* | -13.9 | 84.0* | -59.7
SMILES | Peg3 promoter | LMP1 NFkB inh | Shn3 3UTR inh | TWEAK Fn14 block | TRPM1 prom inh | TROY NFkB inh
C/C(=N\Nc1nc2ccccc2s1)c1ccc2c(c1)OCO2 | -271.7 | -43.8 | -73.7 | -19.9 | -26.2 | 12.1
C=CCn1c(SCC(=O)O)nc2sc(CC)cc2c1=O | -1.1 | -3.3 | -14.3 | 16.2 | 13.9 | 0.3
C=Cc1ccc(CC2(C)C(=O)Nc3ccc(-c4cccnc4)cc32)cc1 (stereo not drawn) | 31.6 | nt | 26.7 | 81.0* | nt | 47.8
COc1ccc(CN(C)c2ccc(S(=O)(=O)N3CCN(C)CC3)cc2[N+](=O)[O-])cc1OC | 14.7 | 23.5 | 88.2* | 40.1 | 13.0 | 22.2
Cc1cccc2sc(NNC(=O)c3ccc(S(=O)(=O)N4CCCC(C)C4)cc3)nc12 (stereo not drawn) | 68.0* | 8.5 | 22.5 | 62.8* | 42.2 | 46.5
CN1N=C2c3ccccc3CCC2C1c1ccc(Cl)cc1 (stereo not drawn) | -199.0 | -60.5 | -39.7 | 54.1* | -52.7 | 40.0
Cc1cccc(SCC(=O)Nc2ccc3c(c2)OCCO3)c1 | -345.6 | -9.2 | -55.0 | -8.0 | -68.5 | -39.3
COc1ccc2[nH]c(C)c(CCNC(=S)Nc3cccc(C)c3)c2c1 | -6.8 | -5.2 | 6.0 | -11.2 | -4.7 | -1.6
CCOc1ccc2nc(SC3CC(=O)N(c4ccc(C)cc4)C3=O)sc2c1 (stereo not drawn) | 88.8* | -1.0 | 95.6* | -29.7 | -50.5 | -16.0
Cc1ccc(NC(=O)CO/N=C(\N)c2ccccc2)cc1C | -12.4 | -7.9 | 88.7* | -3.0 | -7.9 | -7.1
Cc1ccc(NC(=O)NC(=O)CN2CCCC2c2ccc3c(c2)OCCO3)cc1C (stereo not drawn) | -17.3 | -4.5 | 2.0 | -12.5 | -9.4 | 13.5
COc1ccc(OCC(O)Cn2c(=N)n(CCN3CCCCC3)c3ccccc32)cc1 (stereo not drawn) | 15.6 | -13.8 | 56.3 | -24.5 | -14.3 | 0.0
Cc1ccccc1N(C(=O)c1snc(C(N)=O)c1N)C(C(=O)NCc1ccccc1)c1ccc(O)cc1 (stereo not drawn) | 48.9 | -2.3 | 25.2 | 12.3 | 5.8 | -4.8
O=C(NNC(=O)c1ccc(Cl)nc1)c1ccncc1 | 4.3 | 2.6 | 3.2 | 0.0 | -7.5 | 1.3
c1ccc(-c2cn3ccccc3n2)cc1 | -211.8 | -51.0 | -69.6 | 42.1 | -52.2 | -28.6
CN(CC1CCCO1)S(=O)(=O)c1ccc(C(=O)Nc2nc(-c3ccccn3)cs2)cc1 (stereo not drawn) | 54.4* | 27.1 | 90.1* | 23.4 | 55.8 | 30.2
O=C(Nc1ccc(-c2nc3ccc(NC(=O)c4cccs4)cc3[nH]2)cc1)c1cccs1 | 65.6* | -15.4 | 77.5 | -127.5 | 79.1* | -1.0

Bioassay records (PubChem)
